# Measured values: PubChem BioAssay AID1159580 (chemical genetic matrix, 2015)
# Where “and” joins values, the source holds several entries; their conditions need not be identical. Identical values can stand only once. The whole screen tested about 5,500 compounds, of which about 2,000 (36%) were called active. Inconclusive results (about 18%) are left out. The list shows a part of the results. A number with no mark means an inactive call. No stated cut-off is given here; in the data, active means normalized growth mostly below about 0.91 (no sharp cut-off); inconclusive means no clear call, values can overlap the other calls; inactive means mostly above about 0.92.
# Assay: chemical genetic growth profiling, strain panel (AID 1159580);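 further: tested at 20 µM; growth read once vehicle control cultures reached saturation at 30 °C; 1 = growth at the plate median or of vehicle wells; lower values mean less growth of the strain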
# Conditions: growth OD
smiles,measurement,setting,value
CC(C(=O)O)c1cccc(Oc2ccccc2)c1 (configuration not stated),normalized growth,"S. cerevisiae deletion strains, locus YAL013W, strain DEP1, hits give low values",0.963
same,normalized growth,"S. cerevisiae deletion strains, locus YBR021W, strain FUR4, hits give low values",0.983
same,normalized growth,"S. cerevisiae deletion strains, locus YBR229C, strain ROT2, hits give low values",0.94
same,normalized growth,"S. cerevisiae deletion strains, locus YCL029C, strain bik1, hits give low values",0.98
same,normalized growth,"S. cerevisiae deletion strains, locus YDL035C, strain GPR1, hits give low values",0.983
same,normalized growth,"S. cerevisiae deletion strains, locus YDL074C, strain BRE1, hits give low values",0.997
same,normalized growth,"S. cerevisiae deletion strains, locus YDL101C, strain DUN1, hits give low values",0.96
same,normalized growth,"S. cerevisiae deletion strains, locus YDL134C, strain PPH21, hits give low values",0.976
same,normalized growth,"S. cerevisiae deletion strains, locus YDL185W, strain tfp1, hits give low values",0.948
same,normalized growth,"S. cerevisiae deletion strains, locus YDL192W, strain arf1, hits give low values",0.973
same,normalized growth,"S. cerevisiae deletion strains, locus YDR101C, strain arx1, hits give low values",0.984
same,normalized growth,"S. cerevisiae deletion strains, locus YDR150W, strain NUM1, hits give low values",0.947
same,normalized growth,"S. cerevisiae deletion strains, locus YDR162C, strain NBP2, hits give low values",0.969
same,normalized growth,"S. cerevisiae deletion strains, locus YDR318W, strain mcm21, hits give low values",0.988
same,normalized growth,"S. cerevisiae deletion strains, locus YDR388W, hits give low values",0.978
same,normalized growth,"S. cerevisiae deletion strains, locus YDR502C, strain sam2, hits give low values",0.981
same,normalized growth,"S. cerevisiae deletion strains, locus YEL061C, strain CIN8, hits give low values",0.973
same,normalized growth,"S. cerevisiae deletion strains, locus YER110C, hits give low values",0.967
same,normalized growth,"S. cerevisiae deletion strains, locus YER155C, strain BEM2, hits give low values",0.958
same,normalized growth,"S. cerevisiae deletion strains, locus YER167W, strain BCK2, hits give low values",0.988
same,normalized growth,"S. cerevisiae deletion strains, locus YGL078C, strain dbp3, hits give low values",0.959
same,normalized growth,"S. cerevisiae deletion strains, locus YGL086W, strain mad1, hits give low values",0.98
same,normalized growth,"S. cerevisiae deletion strains, locus YGL248W, strain PDE1, hits give low values",0.974
same,normalized growth,"S. cerevisiae deletion strains, locus YGR078C, strain PAC10, hits give low values",0.999
same,normalized growth,"S. cerevisiae deletion strains, locus YGR135W, strain pre9, hits give low values",0.985
same,normalized growth,"S. cerevisiae deletion strains, locus YGR229C, strain SMI1, hits give low values",0.974
same,normalized growth,"S. cerevisiae deletion strains, locus YGR252W, strain gcn5, hits give low values",0.957
same,normalized growth,"S. cerevisiae deletion strains, locus YHR030C, strain SLT2, hits give low values",0.978 and 0.9
same,normalized growth,"S. cerevisiae deletion strains, locus YHR079C, strain IRE1 (second series), hits give low values",0.972
same,normalized growth,"S. cerevisiae deletion strains, locus YHR079C, strain IRE1, hits give low values",0.892
same,normalized growth,"S. cerevisiae deletion strains, locus YHR094C, strain hxt1, hits give low values",0.965
same,normalized growth,"S. cerevisiae deletion strains, locus YHR129C, strain ARP1, hits give low values",0.983
same,normalized growth,"S. cerevisiae deletion strains, locus YHR200W, strain rpn10, hits give low values",0.98
same,normalized growth,"S. cerevisiae deletion strains, locus YIL066C, strain RNR3, hits give low values",0.964
same,normalized growth,"S. cerevisiae deletion strains, locus YIL073C, strain SPO22, hits give low values",0.965
same,normalized growth,"S. cerevisiae deletion strains, locus YIL125W, strain kgd1, hits give low values",0.944
same,normalized growth,"S. cerevisiae deletion strains, locus YIR030C, strain dcg1, hits give low values",0.962
same,normalized growth,"S. cerevisiae deletion strains, locus YJL095W, strain BCK1, hits give low values",1.05 and 0.905
same,normalized growth,"S. cerevisiae deletion strains, locus YJL134W, strain LCB3, hits give low values",0.962
same,normalized growth,"S. cerevisiae deletion strains, locus YJL168C, strain set2, hits give low values",0.967
same,normalized growth,"S. cerevisiae deletion strains, locus YJL187C, strain SWE1 (second series), hits give low values",0.983
same,normalized growth,"S. cerevisiae deletion strains, locus YJR043C, strain POL32, hits give low values",1
same,normalized growth,"S. cerevisiae deletion strains, locus YJR066W, strain TOR1, hits give low values",0.856
same,normalized growth,"S. cerevisiae deletion strains, locus YJR075W, strain HOC1, hits give low values",0.998
same,normalized growth,"S. cerevisiae deletion strains, locus YKL009W, strain mrt4, hits give low values",0.879
same,normalized growth,"S. cerevisiae deletion strains, locus YKL068W, hits give low values",0.937 (active)
same,normalized growth,"S. cerevisiae deletion strains, locus YKL085W, strain MDH1 (second series), hits give low values",0.919 (active)
same,normalized growth,"S. cerevisiae deletion strains, locus YKL085W, strain MDH1, hits give low values",0.919 (active)
same,normalized growth,"S. cerevisiae deletion strains, locus YKL190W, strain CNB1, hits give low values",0.979
same,normalized growth,"S. cerevisiae deletion strains, locus YKR001C, strain vps1, hits give low values",0.947
same,normalized growth,"S. cerevisiae deletion strains, locus YLR039C, strain RIC1, hits give low values",0.842
same,normalized growth,"S. cerevisiae deletion strains, locus YLR058C, strain SHM2, hits give low values",0.957
same,normalized growth,"S. cerevisiae deletion strains, locus YLR102C, strain apc9, hits give low values",0.97
same,normalized growth,"S. cerevisiae deletion strains, locus YLR113W, strain HOG1, hits give low values",0.828 (active)
same,normalized growth,"S. cerevisiae deletion strains, locus YLR262C, strain YPT6, hits give low values",0.859
same,normalized growth,"S. cerevisiae deletion strains, locus YLR268W, strain sec22, hits give low values",1.04
same,normalized growth,"S. cerevisiae deletion strains, locus YLR330W, strain CHS5, hits give low values",0.956
same,normalized growth,"S. cerevisiae deletion strains, locus YLR342W, strain FKS1 (second series), hits give low values",0.999
same,normalized growth,"S. cerevisiae deletion strains, locus YLR371W, strain rom2, hits give low values",0.962
same,normalized growth,"S. cerevisiae deletion strains, locus YLR418C, strain cdc73, hits give low values",0.99
same,normalized growth,"S. cerevisiae deletion strains, locus YML016C, strain PPZ1, hits give low values",0.97
same,normalized growth,"S. cerevisiae deletion strains, locus YML032C, strain rad52, hits give low values",0.987
same,normalized growth,"S. cerevisiae deletion strains, locus YML124C, strain tub3, hits give low values",0.968
same,normalized growth,"S. cerevisiae deletion strains, locus YMR078C, strain ctf18, hits give low values",0.953
same,normalized growth,"S. cerevisiae deletion strains, locus YMR223W, strain ubp8, hits give low values",0.968
same,normalized growth,"S. cerevisiae deletion strains, locus YMR263W, strain SAP30, hits give low values",0.982
same,normalized growth,"S. cerevisiae deletion strains, locus YMR307W, strain GAS1, hits give low values",0.953
same,normalized growth,"S. cerevisiae deletion strains, locus YNL067W, strain RPL9B, hits give low values",1
same,normalized growth,"S. cerevisiae deletion strains, locus YNL128W, strain TEP1, hits give low values",0.966
same,normalized growth,"S. cerevisiae deletion strains, locus YNL153C, strain GIM3, hits give low values",0.997
same,normalized growth,"S. cerevisiae deletion strains, locus YNL183C, strain NPR1, hits give low values",0.864
same,normalized growth,"S. cerevisiae deletion strains, locus YNL233W, strain BNI4, hits give low values",1
same,normalized growth,"S. cerevisiae deletion strains, locus YNL250W, strain rad50, hits give low values",0.941
same,normalized growth,"S. cerevisiae deletion strains, locus YNL271C, strain bni1, hits give low values",0.951
same,normalized growth,"S. cerevisiae deletion strains, locus YNL298W, strain CLA4, hits give low values",0.929
same,normalized growth,"S. cerevisiae deletion strains, locus YNL307C, strain MCK1, hits give low values",0.979
same,normalized growth,"S. cerevisiae deletion strains, locus YNL322C, strain KRE1, hits give low values",0.969
same,normalized growth,"S. cerevisiae deletion strains, locus YNR052C, strain pop2, hits give low values",0.98
same,normalized growth,"S. cerevisiae deletion strains, locus YOL006C, strain TOP1, hits give low values",1
same,normalized growth,"S. cerevisiae deletion strains, locus YOL012C, strain htz1",1.04
same,normalized growth,"S. cerevisiae deletion strains, locus YOL147C, strain pex11, hits give low values",0.975
same,normalized growth,"S. cerevisiae deletion strains, locus YOR061W, strain CKA2, hits give low values",0.964
same,normalized growth,"S. cerevisiae deletion strains, locus YOR069W, strain VPS5, hits give low values",0.966
same,normalized growth,"S. cerevisiae deletion strains, locus YOR136W, strain idh2, hits give low values",0.977
same,normalized growth,"S. cerevisiae deletion strains, locus YOR144C, strain elg1, hits give low values",0.972
same,normalized growth,"S. cerevisiae deletion strains, locus YOR184W, strain ser1, hits give low values",0.98
same,normalized growth,"S. cerevisiae deletion strains, locus YOR231W, strain MKK1, hits give low values",0.894
same,normalized growth,"S. cerevisiae deletion strains, locus YOR316C, strain cot1, hits give low values",0.962
same,normalized growth,"S. cerevisiae deletion strains, locus YPL055C, strain LGE1, hits give low values",0.964
same,normalized growth,"S. cerevisiae deletion strains, locus YPL241C, strain CIN2, hits give low values",0.976
same,normalized growth,"S. cerevisiae deletion strains, locus YPL256C, strain CLN2, hits give low values",0.851
same,normalized growth,"S. cerevisiae deletion strains, locus YPR119W, strain clb2, hits give low values",0.958
same,normalized growth,"S. cerevisiae deletion strains, locus YPR141C, strain kar3, hits give low values",0.921
same,normalized growth,"S. cerevisiae deletion strains, locus YPR163C, strain tif3, hits give low values",0.986
same,normalized growth,"S. cerevisiae deletion strains, locus YPR167C, strain met16, hits give low values",0.975
same,normalized growth,"S. cerevisiae deletion strains, strain wtn01, hits give low values",0.983
same,normalized growth,"S. cerevisiae strains, strain wild type, hits give low values",0.973
